According to the supplement of paper PMC10338343:
± gives the standard deviation.

What follows are sequences tested on MILI (PIWIL2) piRISC loaded with L1MC piRNA (26 nt) (assay: pre-steady-state target cleavage rate (min^-1); guide: L1MC piRNA 5'p-UAACUAAAUACUAUGCAAGCUGUAGG; MIWI and MILI are mouse PIWI proteins and EfPiwi is from a freshwater sponge; tags in brackets are library labels; higher = faster piRNA-guided slicing of the target). Settings: auxiliary factor: none (no GTSF1).
Method in brief: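 Cleave-'n-Seq: a transcribed, DNA-blocked target RNA library (0.1 nM) was mixed with 1 nM active affinity-purified piRISC carrying one synthetic guide, with or without 500 nM GTSF1 partner protein, in HEPES–potassium acetate buffer at 33 °C for 0–8 or 0–960 min. Uncleaved targets were sequenced and normalised to depth and to weakly complementary targets. Three trials were pooled, and k3 was capped at 0.0001 min^-1. The pre-steady-state cleavage rate came from a burst-and-steady-state fit.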
In the case of UCCUGGAUGUCGAAGCAUACAUUUUAGUUA, the “pre-steady-state target cleavage rate” value is reported as < 0.0001.
For UCCUGGAUGUCGAACGUUAGUAUUUAGUGUA, the “pre-steady-state target cleavage rate” value was < 0.0001.
In the case of UCCUGGAUGUCGUUGCAUAGUGAUUUAGUUA, the “pre-steady-state target cleavage rate” value is reported as 0.0042 ± 0.0032.
With UCCUGGAUGUCGAUGCAUUGUAAUUAGUUA the “pre-steady-state target cleavage rate” value was < 0.0001.
UCCUGGAUGUCGUUGCAAAGUUUUUAGUUA was tested, and the “pre-steady-state target cleavage rate” value was 0.00384 ± 0.0022.
UCCUGGAUGUCGAACGAUAGUAUUUAUGUUA was tested, and the “pre-steady-state target cleavage rate” value was < 0.0001.
For UCCUGGAUGUGCUUGCAUAGAUAUUUAGUUA, the “pre-steady-state target cleavage rate” value was 0.00495 ± 0.0023.
